Eight compounds from PubChem BioAssay (NCI) can be followed below.

About 83,000 compounds went through this panel and 20% of them were active in at least one assay; those are over-represented in the sample as a whole.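 Step 1: grow cells in 96-well plates. Step 2: add test compound at a single concentration. Step 3: incubate 48 h. Step 4: record percent growth.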 A number with no mark means an inactive call. Active and inactive are the calls of the source. How the source made its calls: active means growth percent below 10; inactive means the rest.

Some test systems named below: DU-145 prostate; K-562 leukemia; MALME-3M melanoma; MDA-MB-231 breast; RXF 393 renal; SF-268 CNS; SF-295 CNS; SF-539 CNS; UACC-257 melanoma; M14 melanoma; HCT-15 colon; HT29 colon; SNB-75 CNS; SNB-19 CNS; U251 CNS; PC-3 prostate; SK-MEL-5 melanoma; UACC-62 melanoma; LOX IMVI melanoma; SK-MEL-28 melanoma.
What all share (assay): NCI-60 one-dose screen, 48 h (100 = growth as untreated, 0 = no growth, -100 = all killed)
What all share (conditions): 10 µM

Consider `Cc1ccc2c3c(cccc13)-c1ccccc1C2=O`, for which the growth in the assay on DU-145 prostate is 101%; in the assay on K-562 leukemia, 108%; with MALME-3M melanoma it was 110%; in the assay with MDA-MB-231 breast, 95.5%; in the assay with RXF 393 renal it was 105%; in the assay with SF-268 CNS, 95.7%. Further, the growth with SF-295 CNS was 95.1%; in the assay on SF-539 CNS it was 97.2%; in the assay with UACC-257 melanoma it was 101%; in the assay on M14 melanoma, 98.6%; in the assay with HCT-15 colon, 85%; with HT29 colon it was 83.3%. The growth is 89.6% in the assay on SNB-75 CNS; 96.5% in the assay with SNB-19 CNS; 87.8% in the assay on U251 CNS; 91.3% with PC-3 prostate; 91.3% with SK-MEL-5 melanoma; 90.6% in the assay with UACC-62 melanoma. Besides, the growth with LOX IMVI melanoma was 97.8%; in the assay on SK-MEL-28 melanoma, 121%.

On to `CNC(=O)c1cc(Oc2ccc(NC(=O)Nc3ccc(Cl)c(OC4CCCCC4)c3)c(F)c2)ccn1`, for which the growth is 65.6% with DU-145 prostate; 17.1% in the assay on K-562 leukemia; 69% with MALME-3M melanoma; 68.7% in the assay with MDA-MB-231 breast; 79.4% in the assay on RXF 393 renal; 61% with SF-268 CNS. In addition, the growth in the assay on SF-295 CNS is 20.5%; with SF-539 CNS, 59.9%; with UACC-257 melanoma, 23.3%; with M14 melanoma it was 40%; in the assay with HCT-15 colon, 37.7%; in the assay with HT29 colon, 48.1%. Further, the growth with SNB-75 CNS is 51.5%; with SNB-19 CNS it was 41.2%; in the assay with U251 CNS, 38.8%; with PC-3 prostate, 16.6%; in the assay on SK-MEL-5 melanoma it was 15.6%; with UACC-62 melanoma it was 32.2%. The growth is 42.3% with LOX IMVI melanoma and 75.4% in the assay on SK-MEL-28 melanoma.

Turning to `COc1ccc(Nc2ccnc(N3CCN(c4ccnc5cc(Cl)ccc45)CC3)n2)cc1`, the growth in the assay on DU-145 prostate was 15.6%; with K-562 leukemia, 2.55% (active); in the assay with MALME-3M melanoma, 5.65% (active); in the assay with MDA-MB-231 breast, 24.8%; in the assay with RXF 393 renal it was -26.6% (active); in the assay with SF-268 CNS, 30.3%. The growth in the assay with SF-295 CNS was -4.17% (active); in the assay with SF-539 CNS, -31.4% (active); with UACC-257 melanoma, -1.27% (active); with M14 melanoma, -13.3% (active); with HCT-15 colon it was 7.35% (active); in the assay with HT29 colon it was -6.34% (active). Further, the growth with SNB-75 CNS was -20.9% (active); with SNB-19 CNS it was 28.7%; in the assay on U251 CNS it was 8.61% (active); in the assay with PC-3 prostate, 0.553% (active); in the assay with SK-MEL-5 melanoma, -55.1% (active); with UACC-62 melanoma, -4.07% (active). Moreover, the growth is 4.18% (active) in the assay with LOX IMVI melanoma and 5.19% (active) in the assay with SK-MEL-28 melanoma.

As to `COc1cc(CSc2nc3ccc(Cl)cc3c(=O)n2-c2ccccc2)cc(OC)c1OC`, the growth was 92.9% in the assay on DU-145 prostate; 38.2% with K-562 leukemia; 76.5% with MALME-3M melanoma; 63% in the assay with MDA-MB-231 breast; 68.9% with RXF 393 renal; 77.7% in the assay with SF-268 CNS. For the same compound, the growth in the assay with SF-295 CNS is 84.2%; in the assay on SF-539 CNS, 78.9%; in the assay with UACC-257 melanoma it was 89.7%; with M14 melanoma, 93.2%; with HCT-15 colon it was 52.5%; in the assay with HT29 colon, 67%. Moreover, the growth was 75.8% with SNB-75 CNS; 80.6% in the assay with SNB-19 CNS; 88.6% in the assay with U251 CNS; 73.2% with PC-3 prostate; 81.3% with SK-MEL-5 melanoma; 64.1% in the assay on UACC-62 melanoma. Further, the figures for the growth in the assay with LOX IMVI melanoma and with SK-MEL-28 melanoma were 79.3% and 103%, respectively.

As to `COc1cccc(-c2nnc(COc3ccc(-c4nc5ccc(C)cc5[nH]4)cc3OC)o2)c1`, the growth in the assay on DU-145 prostate was 65.2%; in the assay with K-562 leukemia, 13.5%; in the assay on MALME-3M melanoma it was 52.8%; with MDA-MB-231 breast it was 64.5%; with RXF 393 renal, 85.1%; in the assay with SF-268 CNS it was 101%. Moreover, the growth was 99.2% in the assay on SF-295 CNS; 57.4% with SF-539 CNS; 97.1% in the assay with UACC-257 melanoma; 53.9% in the assay on M14 melanoma; 18.5% in the assay on HCT-15 colon; 21.4% with HT29 colon. Also, the growth with SNB-75 CNS is 56.6%; in the assay on SNB-19 CNS it was 69.6%; in the assay with U251 CNS, 23%; with PC-3 prostate it was 57.7%; in the assay with SK-MEL-5 melanoma, 70.4%; with UACC-62 melanoma, 79.9%. For the same compound, the growth with LOX IMVI melanoma was 78.4%; with SK-MEL-28 melanoma, 65.2%.

For the compound `Cc1ccc2oc(=O)cc(/C(=C3/C=CC=N3)c3ccc[nH]3)c2c1`, the growth in the assay on DU-145 prostate was 0.492% (active); with K-562 leukemia, -0.946% (active); in the assay with MALME-3M melanoma, 25.6%; in the assay on MDA-MB-231 breast it was -6.98% (active); in the assay on RXF 393 renal, -21.7% (active); in the assay with SF-268 CNS it was 12.7%. Also, the growth with SF-295 CNS is -23.9% (active); in the assay with SF-539 CNS it was -33.6% (active); in the assay with UACC-257 melanoma, 6.21% (active); in the assay with M14 melanoma, -7.95% (active); with HCT-15 colon it was 5.43% (active); in the assay with HT29 colon, -36.6% (active). Further, the growth was 8.89% (active) with SNB-75 CNS; 16.2% in the assay on SNB-19 CNS; -17.2% (active) in the assay on U251 CNS; 8.12% (active) in the assay with PC-3 prostate; -59.2% (active) with SK-MEL-5 melanoma; 11.8% with UACC-62 melanoma. The growth was 0.877% (active) in the assay with LOX IMVI melanoma and 27.7% in the assay on SK-MEL-28 melanoma.

In the case of `Nc1c(C(=O)NC2CCCCC2)sc2nc3c(cc12)C(=O)CCC3`, the growth is 102% in the assay on DU-145 prostate; 88.4% in the assay on K-562 leukemia; 139% with MALME-3M melanoma; 101% in the assay with MDA-MB-231 breast; 92.1% in the assay on RXF 393 renal; 109% in the assay with SF-268 CNS. Further, the growth in the assay on SF-295 CNS is 88.8%; in the assay with SF-539 CNS, 107%; in the assay on UACC-257 melanoma, 88.1%; in the assay with M14 melanoma, 103%; with HCT-15 colon it was 85.8%; in the assay on HT29 colon, 110%. For the same compound, the growth with SNB-75 CNS was 95%; in the assay on SNB-19 CNS, 97.2%; with U251 CNS, 93.6%; in the assay with PC-3 prostate, 92.4%; in the assay on SK-MEL-5 melanoma it was 95%; in the assay on UACC-62 melanoma, 91%. Also, the growth was 103% in the assay on LOX IMVI melanoma and 94.8% in the assay on SK-MEL-28 melanoma.

With `O=c1ccc2nc(-c3ccccc3)nn(-c3ccccc3)c-2c1`, the growth in the assay with DU-145 prostate was -95.4% (active); with K-562 leukemia, -39% (active); in the assay with MALME-3M melanoma it was -92.5% (active); with MDA-MB-231 breast, 76.3%; in the assay with RXF 393 renal it was -92.8% (active); in the assay with SF-268 CNS it was 70.5%. Further, the growth is 23.9% with SF-295 CNS; 105% in the assay with SF-539 CNS; -97.3% (active) in the assay with UACC-257 melanoma; 51.2% with M14 melanoma; -75.9% (active) with HCT-15 colon; -53.5% (active) in the assay with HT29 colon. Moreover, the growth in the assay with SNB-75 CNS was 93.3%; in the assay with SNB-19 CNS, 78%; with U251 CNS, 66.2%; in the assay with PC-3 prostate, 43.5%; with SK-MEL-5 melanoma, 19.8%; in the assay with UACC-62 melanoma, 30.1%. Moreover, the growth in the assay with LOX IMVI melanoma was -51.9% (active); in the assay with SK-MEL-28 melanoma, 26.4%.
